Hits are enriched below; roughly 3.4% of the tested compounds scored in any of these assays.
APP 5'UTR act: activators of APP 5'UTR luciferase reporter, primary screen, SH-SY5Y cells. hit rate 1% among 190,000. SH-SY5Y APP 5'UTR luciferase reporter, luminescence; zero percent = DMSO vehicle wells. activation, % at 2 µM;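 active means activation above a set limit, based on mean plus 3 SD of controls, cut at about 140% in these data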
NF-kB expr up: activators of NF-kB expression in neurons, primary screen, cell-based, HTS; human neuronal cells, NF-kB reporter expression; hits give high values; fold change at 12.5 µM; hit rate 1.6% among 190,000; AID 1239, 2008; in the data active means fold change above about 3.3
hcDAF12 agonist: H. contortus DAF-12 nuclear receptor activators, primary screen, cell-based, luminescence, HEK293, lit1-tk-luc reporter. HEK293 hcDAF-12 lit1-tk-luc reporter; 0% DMSO, 100% Δ7-dafachronic acid. activation, % at 6.8 µM. hit rate 1.4% among 370,000. AID 652067, 2013;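 active means activation above the mean of all tested compounds plus 3 SD, cut at about 5.5% in these data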;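 further: 100% = response to 3 µM Δ7-dafachronic acid high control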
ssDAF12 agonist: S. stercoralis DAF-12 nuclear receptor activators, primary screen, cell-based, luminescence, HEK293, GRIP1 co-expression, lit1-tk-luc; activation, % at 6.8 µM; HEK293 ssDAF-12/GRIP1 lit1-tk-luc reporter; % of 3 µM dafachronic acid response; Nuclear hormone receptor DAF-12 (Strongyloides stercoralis); AID 652126, 2013; hit rate 1% among 370,000;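 active means activation above the mean over all tested compounds plus 3 SD, cut at about 0.9% in these data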;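 further: 0% = DMSO-only wells and 100% = 3 µM delta7-dafachronic acid wells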
hgDAF12 agonist: H. glycines DAF-12 receptor agonists, primary screen, cell-based, luminescence, HEK293, GAL4 fusion, UAS-luciferase; HEK293 GAL4-hgDAF12 UAS-luciferase reporter, agonist luminescence; normalized to butyrate control; activation, % at 6.8 µM; Nuclear hormone receptor DAF-12 (Heterodera glycines), GAL4 fusion; hit rate 1.8% among 370,000;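 active means activation above a cutoff set at the mean of all screened compounds plus 3 SD, cut at about 10% in these data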;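 further: 0% = DMSO wells and 100% = sodium butyrate wells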
Starred values were filed as active, the others as inactive.

Screening COc1ccc(C(=O)c2c[nH]c3ccccc23)cc1 returned APP 5'UTR act 96, NF-kB expr up 3.5*, hcDAF12 agonist 4, ssDAF12 agonist 1 and hgDAF12 agonist 11*.
Screening CCc1ccccc1NC(=O)[C@@H]1CCCN1S(=O)(=O)c1cccc2cccnc12 returned hcDAF12 agonist -3, ssDAF12 agonist -2 and hgDAF12 agonist -4.
`O=C(COC(=O)c1ccccc1O)Nc1ccc2ccccc2c1` gave hcDAF12 agonist 3, ssDAF12 agonist -1 and hgDAF12 agonist 0.
O=C(CN1CCN(c2nc(-c3ccccc3)cs2)CC1)Nc1ccc(Cl)c(Cl)c1 was read as hcDAF12 agonist 0, ssDAF12 agonist -1 and hgDAF12 agonist 1.
`Oc1c(C(c2ccccn2)N2CCCCC2)cc(Cl)c2cccnc12` (stereo not drawn) gave APP 5'UTR act 14, NF-kB expr up 4.9*, hcDAF12 agonist 3, ssDAF12 agonist 0 and hgDAF12 agonist -1.
Screening COCCn1c(/C=C/c2ccccc2)nc2ccccc21 returned APP 5'UTR act 109, NF-kB expr up 3.9*, hcDAF12 agonist 3, ssDAF12 agonist 0 and hgDAF12 agonist 11*.
For Cc1noc(C)c1NC(=O)N(C)C[C@H]1OCc2cnnn2CCCC(=O)N([C@H](C)CO)C[C@@H]1C the results were hcDAF12 agonist 3, ssDAF12 agonist 1.3* and hgDAF12 agonist 1.
For C(/C=C\c1ccco1)=NN1CCN(Cc2cccc3ccccc23)CC1 the results were hcDAF12 agonist 0, ssDAF12 agonist -2 and hgDAF12 agonist -4.
CCOc1ccccc1C=NN=Cc1ccccc1O was read as hcDAF12 agonist 0, ssDAF12 agonist 1.1* and hgDAF12 agonist -1.
Screening CCCSc1nsc(NC(=O)c2cccnc2OCC)n1 returned APP 5'UTR act -2, NF-kB expr up 1.4, hcDAF12 agonist 1, ssDAF12 agonist 0 and hgDAF12 agonist 5.
`COc1ccc(-c2csc(Nc3ccccn3)n2)cc1OC` gave hcDAF12 agonist 3, ssDAF12 agonist 0.9* and hgDAF12 agonist 10.
For O=C1Nc2ccccc2/C1=C\C(=O)c1ccccc1 the results were hcDAF12 agonist -1, ssDAF12 agonist -1 and hgDAF12 agonist -2.
For COc1ccc(C2NC(=O)CS2)cc1OC (stereo not drawn) the results were APP 5'UTR act 4, NF-kB expr up 0.97, hcDAF12 agonist -1, ssDAF12 agonist -1 and hgDAF12 agonist -2.
`O=C(Nc1ccc(F)cc1)c1ccc2ncsc2c1` gave hcDAF12 agonist 4, ssDAF12 agonist 0 and hgDAF12 agonist 12*.
For Cc1ccc(Cn2cc(COC(=O)N3CCOCC3)nn2)cc1 the results were hcDAF12 agonist -1, ssDAF12 agonist 1 and hgDAF12 agonist 6.
CCOC(=O)c1c(C)[nH]c(N=Nc2cccc(C)c2)c1C was read as APP 5'UTR act 158*, NF-kB expr up 3.4*, hcDAF12 agonist 2, ssDAF12 agonist 1 and hgDAF12 agonist 10.
`COC(=O)[C@]12C[C@H](CC(=O)NCc3ccccc3)C(=O)N(Cc3ccco3)C1=C[C@H](C(C)C)O[C@@H]2C1CC1` gave hcDAF12 agonist -3, ssDAF12 agonist -1 and hgDAF12 agonist -5.
Screening COC(=O)[C@H]1C[C@@]2(N3CCCC3)c3ccccc3N[C@H]2N1S(=O)(=O)c1ccc([N+](=O)[O-])cc1 returned hcDAF12 agonist 0, ssDAF12 agonist -1 and hgDAF12 agonist 3.
For C=CCNc1nc(-c2ccc([N+](=O)[O-])cc2)cs1 the results were APP 5'UTR act 72, NF-kB expr up 4*, hcDAF12 agonist 1, ssDAF12 agonist -1 and hgDAF12 agonist 12*.
Screening CCOC(=O)N/N=C/c1c(C)nn(-c2ccccc2Cl)c1Cl returned APP 5'UTR act 55, NF-kB expr up 1.9, hcDAF12 agonist 4, ssDAF12 agonist -1 and hgDAF12 agonist 11*.
For CCn1c2ccccc2c2cc(Nc3cc(C)nc4ncnn34)ccc21 the results were APP 5'UTR act -96, NF-kB expr up 4.4*, hcDAF12 agonist -1, ssDAF12 agonist -2 and hgDAF12 agonist -8.
`COCCNC(=O)c1ccc2c3n(nc2c1)-c1ccccc1CO3` gave hcDAF12 agonist 6.4*, ssDAF12 agonist 0 and hgDAF12 agonist 12*.
For Fc1cccc(Cl)c1Cn1nnc(-c2ccc3c(c2)OCO3)n1 the results were APP 5'UTR act 68, NF-kB expr up 3.6*, hcDAF12 agonist 4, ssDAF12 agonist 0 and hgDAF12 agonist 10.
Screening Cc1cc(OCc2cc(C(=O)N(C)CCOc3ccccc3)no2)cc(C)c1Cl returned hcDAF12 agonist -2, ssDAF12 agonist -1 and hgDAF12 agonist 0.
Clc1cccc(Cc2c(-c3ccco3)nc3ccc(Cl)cn23)c1 was read as hcDAF12 agonist 0, ssDAF12 agonist -2 and hgDAF12 agonist -2.
Cc1ccc2nc(-c3ccc(C#N)cc3)c(Cc3cccc(Cl)c3)n2c1 was read as hcDAF12 agonist 0, ssDAF12 agonist -1 and hgDAF12 agonist 2.
CCOc1ccc(C(=O)Nc2ccc(Cl)cn2)cc1Cl was read as APP 5'UTR act 153*, NF-kB expr up 4.9*, hcDAF12 agonist 1, ssDAF12 agonist 0 and hgDAF12 agonist 13*.
c1ccc(-c2nc3ccccc3n2C(c2ccccc2)c2nc3ccccc3[nH]2)cc1 (stereo not drawn) was read as hcDAF12 agonist 5, ssDAF12 agonist 0 and hgDAF12 agonist 12*.
COC(=O)c1c(NC(C)=O)sc(C(=O)Nc2ccccc2F)c1C was read as APP 5'UTR act 2, NF-kB expr up 1.2, hcDAF12 agonist 1, ssDAF12 agonist -1 and hgDAF12 agonist 13*.
For CC1CCCCN1Cc1c(O)ccc2c(=O)c(-c3ccc(Cl)cc3)coc12 (stereo not drawn) the results were hcDAF12 agonist 5.8*, ssDAF12 agonist 0 and hgDAF12 agonist 1.
O=C(CSc1nnc(-c2ccccn2)n1-c1ccc(Cl)cc1)Nc1ccc2c(c1)OCCO2 was read as hcDAF12 agonist -1, ssDAF12 agonist -1 and hgDAF12 agonist 4.
CCCNC(=O)C[C@H]1CC[C@H]2[C@@H](COc3ccc(NC(=O)Nc4ccc(C#N)cc4)cc3C(=O)N2C)O1 was read as hcDAF12 agonist 0, ssDAF12 agonist -2 and hgDAF12 agonist -2.
COc1ccc2c(c1)CCc1c(C(=O)NCC(C)C)noc1-2 was read as APP 5'UTR act 178*, NF-kB expr up 6.3*, hcDAF12 agonist 4, ssDAF12 agonist 0 and hgDAF12 agonist 13*.
For COc1ccc(Cn2ccc3ccc(-c4ccc5ccn(C(=O)c6ccccc6OC)c5c4)cc32)cc1 the results were hcDAF12 agonist 0, ssDAF12 agonist -1 and hgDAF12 agonist -1.

Screens: PubChem BioAssay, several laboratories
